This is part of a sample that, as a whole, favours compounds with a hit. Of some 79,000 tested, about 15% had one in any assay. Values without a mark were called inactive. No stated cut-off is given here; in the data, active means growth inhibition above about 70%; inactive means the rest.

The experiment in a line: NCI Yeast Anticancer Drug Screen. Data for the cln2 rad14 strain (AID 165).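 Further: 0% = growth equal to vehicle treated cultures.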 The settings on record: S. cerevisiae cln2 rad14 strain, at 50.0 µM, stronger effect = higher value. Summed up:
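Readout is yeast growth inhibition versus vehicle-treated controls, using a strain with cln2 and rad14 alterations exposed to compound.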
Take `Cc1cccc2nc(-c3ccccc3)ccc12`: the growth inhibition was 5.6%.
Regarding `C=CCCCCCCCCCO`, the growth inhibition is 10.8%.
In the case of `COc1ccc(-n2cc3c(=O)nccc-3c3ccccc32)cc1OC`, the growth inhibition is -10.6%.
Consider `FC(F)(F)c1ccc(C2ON=C(c3ccccc3)N2C23CC4CC(CC(C4)C2)C3)cc1` (stereo not given), for which the growth inhibition is -0.4%.
On to `Cc1ccccc1C(=O)OCCBr`, for which the growth inhibition was -27.1%.
As to `CC(C)(O)/C(=N/O)c1ccc(-c2ccccc2)cc1`, the growth inhibition is -16.1%.
As to `COC(=O)C1=C(C)NC(C)=C(C(=O)OC)C1c1cccc(N=O)c1`, the growth inhibition is 4.4%.
`[O-][n+]1c2ccccc2nn1-c1ccccc1`: the growth inhibition was -21.4%.
`O=C(CN1C(=O)c2cccc3c(Br)ccc(c23)C1=O)c1ccc(Cl)cc1`: the growth inhibition is 5%.
As to `S=C(S)NCNC(=S)S.[Zn+2]`, the growth inhibition was -64.2%.
The figure for `O=C(O)CC1CCCNC1` (stereo not given) is -18.6%.
For the compound `CC1CCN(C(=O)C(c2ccccc2)c2ccccc2)CC1`, the growth inhibition is -18.8%.
The figure for `C=C/C=C1\CCOC1=O` is -3.05%; for `Cc1ccc(C)c(NC(=O)C(=O)C(C#N)c2c(Cl)cccc2Cl)c1` (stereo not given) it is -24.4%; for `COc1ccc2c(O)cc(C(=O)O)c(-c3ccccc3)c2c1` it is -17.5%.
Turning to `CCCC(CCC)C(=O)OCC(=O)c1ccc(-c2ccccc2)cc1`, the growth inhibition was -43.9%.
With `CCC(=C(C#N)C#N)c1cc(OC)c(OC)c(OC)c1`, the growth inhibition was -16.2%.
The figure for `CCCCC(SC(CC)(CC)C(N)=O)C(N)=O` (stereo not given) is -28.9%; for `NC(=O)C1CC(I)C2CC1C(=O)O2` (stereo not given) it is 4.3%.
With `O/N=C/c1ccccn1`, the growth inhibition was 6.85%.
In the case of `Nc1nc(Cl)nc(Cl)c1N`, the growth inhibition is -23.4%.
On to `Cc1ccc(C(=O)N/N=C/c2ccccc2Cl)cc1`, for which the growth inhibition was -20.4%.
Regarding `CCOC(=O)/C(C#N)=C/c1c[nH]c2ccccc12`, the growth inhibition is 23.8%.
For the compound `Nc1cccc(C(F)(F)F)c1N`, the growth inhibition is -24.4%.
`CCCCCCCCCCCCCCCCSc1ccncc1NN=O`: the growth inhibition was -10.5%.
On to `NC(C(=O)O)c1ccc(F)cc1` (stereo not given), for which the growth inhibition was -10%.
Consider `CCOC(=O)CCC1(C(=O)OCC)CCCCC1=O` (stereo not given), for which the growth inhibition was -16.9%.
Regarding `CN(C)c1ccc(C2c3c(oc4ccccc4c3=O)Oc3oc4ccccc4c(=O)c32)cc1`, the growth inhibition is 5.4%.
The figure for `C=C1CN(C2=NCCO2)C1` is -12.9%.
The figure for `CCOc1c(Cc2ccccc2)c(=O)n2c3ccccc3n3c(=O)n(C)c(=O)c1c23` is 11.8%; for `CCC(CC)(C1CCC(=O)CC1)C1CCC(=O)CC1` it is -9.2%.
In the case of `COC1/C=C/OC2(C)Oc3c(C)c(O)c4c(O)c(c(/C=N/OC/C=C(\C)CCC=C(C)C)c(O)c4c3C2=O)NC(=O)C(C)=C/C=C/C(C)C(O)C(C)C(O)C(C)C(OC(C)=O)C1C` (stereo not given), the growth inhibition was -10.9%.
As to `COc1cccc(CN(CCc2cccc(OC)c2OC)C(=O)CN2CCOCC2)c1O`, the growth inhibition is 8.8%.
Take `O=S(=O)(Cl)C1c2ccccc2-c2ccccc21`: the growth inhibition is 15.7%.
With `O=C(/C=C/c1cccc(O)c1)c1ccccc1`, the growth inhibition is 59.8%.
The figure for `COc1ccc2[nH]c(=O)cc(C)c2c1` is -37.7%; for `ONC1=Nc2ccccc2C(=S)N2CSCC12` (stereo not given) it is -19.6%; for `O=[N+]([O-])c1cccnc1Sc1ccccc1C1=NCCCN1` it is 19.9%.
`CCCCCCCCCCCCCCCCCCCCCCCCCC`: the growth inhibition was 19.9%.
Turning to `CC(=O)N1CCc2ccccc2C1C1NCCc2ccccc21` (stereo not given), the growth inhibition is -0.15%.

For the origin of these results see PubChem BioAssay (NCI).
